# Laboratory results taken from ChEMBL document CHEMBL3988442, “University of Dundee, Small-Polar-MMV Screening Library” (2021).
# Target: T1, Arginase-2, mitochondrial (Homo sapiens) (UniProt P78540)
# T1 sequence (whole entry): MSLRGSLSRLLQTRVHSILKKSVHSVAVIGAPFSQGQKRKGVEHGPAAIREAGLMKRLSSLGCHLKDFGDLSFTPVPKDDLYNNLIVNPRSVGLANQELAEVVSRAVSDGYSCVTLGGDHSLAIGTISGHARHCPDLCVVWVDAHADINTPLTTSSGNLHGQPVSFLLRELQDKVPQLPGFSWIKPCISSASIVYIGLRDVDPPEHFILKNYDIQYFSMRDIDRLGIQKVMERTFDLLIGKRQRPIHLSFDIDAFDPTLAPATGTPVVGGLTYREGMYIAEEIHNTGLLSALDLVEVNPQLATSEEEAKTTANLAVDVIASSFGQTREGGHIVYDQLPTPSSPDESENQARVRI
# Assay: in vitro enzyme assay to detect the production of urea directly proportional to the activity of Arginase II
# Type: functional
# Parameters: scale not given: in the data most compounds retested in dose-response had high values
# Settings: 30 µM
row,SMILES,Percent Effect [%]
1,O=c1[nH]c2c(c(=O)n1C1CCCCC1)CCC2Nc1ccccn1 (stereo not given),5.95
2,CCCNC(=O)c1cc(Br)c2c(c1)OCCO2,5.95
3,Nc1ccc(C(=O)N2CCCC(c3nccn3Cc3cscn3)C2)cn1 (stereo not given),5.95
4,Cn1cc(CN2C[C@@H]3COC[C@]3(C(=O)NCCc3ccccc3)C2)cn1,12.4
5,COc1ccccc1Oc1ncccc1CNC(=O)C(O)C(F)(F)F (stereo not given),3.78
6,COc1ccc2c(c1)OCC(CNC(=O)c1cnc(O)cn1)C2 (stereo not given),10.3
7,Cc1ccc(CNCc2nnc3n2CC(C(F)(F)F)CC3)o1 (stereo not given),-7.03
8,Cc1ccc(CCNC(=O)N2CCC(Cc3cnn(C)c3)C2)cn1 (stereo not given),7.03
9,CC1=Nc2c(c(=O)[nH]n2C2CCCCC2)C(c2ccc(C(=O)O)cc2)S1 (stereo not given),5.95
10,COc1ccccc1Oc1ncccc1CNC(=O)C(C)CN (stereo not given),11.3
11,Cc1ncsc1C(=O)N1CCCC(c2nccn2Cc2cscn2)C1 (stereo not given),10.3
12,Cc1ccc([C@@H]2CN(S(=O)(=O)Cc3ccccc3)C[C@H]2N(C)C)cc1,1.62
13,COc1ccc2c(c1)OCC(CNC(=O)c1cc(C(C)C)on1)C2 (stereo not given),2.7
14,CN(Cc1ccco1)[C@@H]1CN(Cc2ccc(F)cc2)[C@@H]2CCCO[C@H]12,2.7
15,O=C(O)C1CCN(C(=O)Cn2ccc3c(Cl)cccc32)CC1,10.3
16,c1ccc(O[C@H]2CO[C@@]3(CCN(Cc4ccc5c(c4)OCO5)C3)C2)nc1,7.03
17,CCOc1cccc(C(=O)N(CCC#N)Cc2ccccn2)c1,13.5
18,CC(C)CN1CCC(NC(=O)c2ccc(F)cc2F)CC1,7.03
19,CC1=Nc2c(c(=O)[nH]n2C2CCOCC2)C(c2cccc(O)c2)S1 (stereo not given),2.7
20,CC(C)[C@H](NC(=O)Cn1nc2c(cc1=O)CCCC2)C(=O)O,13.5

row,SMILES,Percent Effect [%]
1,COCc1ccc(C(=O)N(CCC#N)Cc2ccccn2)cc1,0.54
2,FC(F)(F)C1CCc2nnc(CNCc3cccs3)n2C1 (stereo not given),2.7
3,O=C(Cn1nc2c(cc1=O)CCCC2)NC(Cc1ccccc1)C(=O)O (stereo not given),-13.5
4,O=C(NCC1CC1)[C@@H]1CCO[C@@H]2CCN(CCc3ccccc3)C[C@H]21,1.62
5,CNC(=O)[C@H]1C[C@@H]2CN(C(=O)c3ccc(C)o3)C[C@@H]2N1S(C)(=O)=O,1.62
6,COc1ccc(-c2nc(CN3CC(n4cccn4)C3)no2)cc1,0.54
7,COc1ccc(C)cc1C(C(=O)O)N1CCN(Cc2ccccn2)CC1 (stereo not given),4.87
8,CC[C@@H](NC(C)=O)C(=O)NCc1cccnc1Oc1ccccc1OC,4.87
9,Fc1ccc(CNCc2nnc3n2CC(C(F)(F)F)CC3)c(F)c1 (stereo not given),8.11
10,CNC(=O)[C@@H]1CCO[C@@H]2CCN(CCc3ccccc3)C[C@H]21,8.11
11,Cc1nc(N2CCN(C(=O)NCc3cscn3)CC2)sc1C,5.95
12,Cc1cc(CN(Cc2ccccc2)CC(O)c2cccs2)on1 (stereo not given),3.78
13,Cc1ccc([C@@H]2CN(S(=O)(=O)c3ccccc3)C[C@H]2N(C)C)cc1,3.78
14,CNC(=O)[C@H]1C[C@@H]2CN(C(=O)c3cccnc3)C[C@@H]2N1S(C)(=O)=O,5.95
15,Cc1noc(CNC(=O)N2CCN(c3nc(C)c(C)s3)CC2)n1,5.95
16,CC(C)CS(=O)(=O)CC(=O)N1CCCC1c1noc(C2CC2)n1 (stereo not given),5.95
17,CN(C)c1ccc(NC(=O)C2CN(Cc3ccccc3)CCO2)cn1 (stereo not given),10.3
18,NS(=O)(=O)CCNC(=O)c1cc(Br)c2c(c1)OCCO2,8.11
19,CC(C)c1ncc(CN2CCOC(C(=O)Nc3ccccc3)C2)cn1 (stereo not given),3.78
20,CN(C)c1ncccc1NC(=O)C1CN(Cc2ccccc2)CCO1 (stereo not given),-8.11
